These results are taken from PubChem BioAssay (NCATS).

Assay [1] deals with Zika virus NS2B-NS3 protease (unlinked complex). The assay can be described thus: Primary screen GU Rhodamine qHTS for Zika virus inhibitors: Unlinked NS2B-NS3 protease assay (AID 1347159). Note: nearly all actives have a fitted effect of over 60% in size. Note: potency is the fitted concentration of half-maximal effect. The note with it: Recombinant ZIKV NS2B-NS3 protease, Rhodamine110 substrate fluorescence; series mostly up to 107 µM. The essentials:
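Buffer 10 mM Tris-HCl pH 8.0, 0.01% Tween 20. Unlinked protease 25 nM; compound preincubation 15 min, RT, protected from light. Substrate Rhod110, 1.5 microM; ~15% conversion in 15 min.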
(In general: qHTS replaces the single test concentration by a dilution series.)

The test system of assay [2] is Zika virus NS2B-NS3 protease (linked construct). The experiment in a line: Primary screen NINDS Rhodamine qHTS for Zika virus inhibitors (AID 1347160). Note: nearly all actives have a fitted effect of over 55% in size. The following applies: purified NS2B-NS3 protease, Rhodamine110 substrate fluorescence; series mostly up to 57.1 µM. In short, it runs like this:
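Aprotinin served as in-plate control. Conditions: 25 nM linked NS2B-NS3, pH 8.0 Tris buffer, titrated compounds, 15 min preincubation and 15 min reaction with 1.5 microM Rhod110 substrate at room temperature.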

Assay [3] can be described thus: Confirmatory screen NINDS Rhodamine qHTS for Zika virus inhibitors (AID 1347161). Note: nearly all actives have a fitted effect of over 60% in size. The following applies: purified enzyme assay, Rhodamine110 substrate fluorescence, 15 min; series mostly up to 114 µM. The essentials: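 Purified linked NS2B-NS3 protease (NS2B hydrophilic domain joined to NS3 protease by flexible linker), 25 nM in 10 mM Tris-HCl pH 8.0, 0.01% Tween 20. Compounds titrated, 15 min preincubation at room temperature; 1.5 microM Rhodamine110 substrate, FITC fluorescence change over 15 min.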

Inconclusive results are not listed. A call without a number means that no potency is given here. A number with no mark means an inactive call. The source made the active and inactive calls. Calls come from the whole dose curve; as a rule, active = well fitted inhibition curve with a large enough effect; inconclusive = small, poorly fitted or top-dose-only effect; inactive = no such curve, though single readings can be large or run the other way.

For `O=C1NC(Cc2c[nH]c3ccccc23)C(=O)NC1Cc1cnc[nH]1` (stereo not given), the Potency result in assay [1] and in assay [2] was “inactive” in each case.
On to `COc1ccc2nc(S(=O)(=O)Cc3ncc(C)c(OC)c3C)[nH]c2c1`, for which the Potency result in assay [1] and in assay [2] was “inactive” in each case.
With `CC1(C=O)CC[C@]2(C(=O)O[C@@H]3O[C@H](CO)[C@@H](O)[C@H](O)[C@H]3O)CC[C@]3(C)C(=CCC4[C@@]5(C)C[C@H](O)[C@H](O[C@@H]6OC[C@@H](O)[C@H](O)[C@H]6O)[C@@](C)(CO)C5CC[C@]43C)C2C1` (stereo not given in full), the Potency entry in assay [1] and in assay [2] was “inactive” in each case.
Turning to `CC(C)=CCC[C@](C)(O[C@@H]1O[C@H](CO)[C@@H](O)[C@H](O)[C@H]1O)[C@H]1CC[C@]2(C)[C@@H]1[C@H](O)CC1[C@@]3(C)CC[C@H](O)C(C)(C)C3[C@@H](O[C@@H]3O[C@H](CO)[C@@H](O)[C@H](O)[C@H]3O)C[C@]12C` (stereo not given in full), the Potency entry in assay [1] and in assay [2] was “inactive” in each case.
Take `CC(NC(=O)C(O)C(C)C)C(=O)NC1C(=O)N(C)CCc2ccccc21` (stereo not given): the Potency entry in assay [1] and in assay [2] was “inactive” each time.
As for `CC(O)CCC1C(CO[C@@H]2O[C@H](CO)[C@@H](O)[C@H](O)[C@H]2O)CC(O)CC1(C)C` (stereo not given in full), the Potency entry in assay [1] and in assay [2] was “inactive” each time.
For `CC(C)c1cc(CNc2nc(Nc3cc(C4CC4)[nH]n3)cc(N3CCN(C)CC3)n2)on1`, the Potency entry in assay [1] and in assay [2] was “inactive” in each case.
For the molecule `COC(=O)CCC(=O)OC[C@]1(C)CCC[C@@]2(C)C3CC[C@]4(C)C=CC3(CCC12)C4` (stereo not given in full), the Potency result in assay [1] and in assay [3] was “inactive” throughout.
As for `CC(=O)O[C@H]1[C@@H](O)[C@H](O[C@H]2[C@@H]3C=CO[C@@H](O[C@H]4O[C@@H](CO)[C@H](O)[C@@H](O)[C@@H]4O)[C@@H]3[C@@]3(CO)O[C@@H]23)O[C@@H](C)[C@@H]1OC(=O)/C=C/c1ccccc1`, the Potency result in assay [2] was “inactive”.
On to `CCCCc1ccc(C(=O)Nc2cc(-c3ccc(Cl)cc3)nn2-c2ccc(Cl)cc2)cc1`, for which the Potency in assay [1] is 39.8 µM (active). The Potency result in assay [2] and in assay [3] was “inactive” in each case.
On to `C=C(C)C1Cc2cc(C(=O)OC3OC(CO)C(O)C(O)C3O)ccc2O1` (stereo not given), for which the Potency entry in assay [2] is “inactive”.
`COC(=O)C1=COC(O[C@@H]2O[C@H](CO)[C@@H](O)[C@H](O)[C@H]2O)[C@H]2[C@@H]1[C@H](OC(=O)CCc1ccc(O)cc1)C[C@]2(C)O` (stereo not given in full): the Potency entry in assay [1] and in assay [2] was “inactive” each time.
Take `C=C[C@@](C)(O)CC/C=C(\C)C(=O)O[C@@H]1[C@@H]2O[C@]2(C)[C@H]2[C@H](O[C@@H]3O[C@H](CO)[C@@H](O)[C@H](O)[C@H]3O)OC=C[C@@]12O`: the Potency entry in assay [1] and in assay [2] was “inactive” throughout.
As for `COc1ccc(/C=C/C(=O)O[C@@H]2[C@@H](O)[C@H](C)O[C@@H](O[C@H]3[C@@H]4C=CO[C@@H](O[C@H]5O[C@@H](CO)[C@H](O)[C@@H](O)[C@@H]5O)[C@@H]4[C@@]4(CO)O[C@@H]34)[C@@H]2OC(C)=O)cc1`, the Potency entry in assay [2] is “inactive”.
For the molecule `C[C@@H]1O[C@@H](O[C@H]2[C@H](O[C@H]3[C@H](O)[C@@H](C(=O)O)O[C@@H](O[C@H]4CC[C@@]5(C)C(CC[C@]6(C)C5CC[C@]57OC[C@@]8(CCC(C)(C)CC85)[C@H](O)C[C@]76C)C4(C)C)[C@@H]3O[C@@H]3O[C@H](CO)[C@@H](O[C@@H]4OC[C@@H](O)[C@H](O)[C@H]4O)[C@H](O)[C@H]3O)O[C@H](CO)[C@H](O)[C@@H]2O)[C@H](O)[C@H](O)[C@H]1O` (stereo not given in full), the activity change, negative = inhibition in assay [2] was -19.8% [at 10.7 µM].
For `C[C@@H]1O[C@@H](O[C@H]2[C@H](O[C@H]3CC[C@@]4(C)C(CC[C@]5(C)C4CC=C4[C@@H]6CC(C)(C)CC[C@]6(C(=O)O[C@@H]6OC[C@H](O)[C@H](O)[C@H]6O[C@@H]6O[C@@H](C)[C@H](O[C@@H]7O[C@H](CO)[C@@H](O)[C@H](O)[C@H]7O)[C@H](O)[C@H]6O)[C@H](O)C[C@]45C)C3(C)C)O[C@H](CO)[C@@H](O[C@@H]3OC[C@@H](O)[C@H](O)[C@H]3O)[C@@H]2O)[C@H](O)[C@H](O)[C@H]1O` (stereo not given in full), the activity change, negative = inhibition is -6.95% [at 19.1 µM] in assay [1] and -3.53% [at 10.7 µM] in assay [2].
Consider `O=C(CCc1nnc2n(Cc3ccc(Cl)cc3)c(=O)c3ccccc3n12)NCCC1=CCCCC1`, for which, in assay [2], the Potency result was “inactive”.
As for `C=C(CO[C@@H]1O[C@H](CO[C@@H]2OC[C@](O)(CO)[C@H]2O)[C@@H](O)[C@H](O)[C@H]1O)C1Cc2cc(C(C)=O)ccc2O1` (stereo not given in full), in assay [2], the Potency entry was “inactive”.
For `CC1CCN(C(=O)CC#N)CC1N(C)c1ncnc2[nH]ccc12` (stereo not given), the Potency result in assay [1] and in assay [2] was “inactive” throughout.
As for `CCn1c(=O)c(-c2ccn[nH]2)cc2c(C)nc(N)nc21`, the Potency result in assay [1] and in assay [2] was “inactive” each time.
